Activity calls are given as the source filed them. Rule for the calls: active = hit-call score of the fitted dose curve at least 0.9, where 1 is the maximum; inactive = score below 0.9.
Tests used:
[1] = ATG_GRE_CIS: Attagene CIS-FACTORIAL HepG2 Assay for human Glucocorticoid Response Elements (GRE) (AID 2282947); settings: HepG2 GRE cis-reporter, Attagene multiplex mRNA; actives raise or lower the signal
Procedure, shortened: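 Transient MRTU transfection of human HepG2 liver cells; cis-regulated reporters report endogenous factors. 24 h dosing → RNA isolation → RT-PCR → 6-FAM primer extension → HpaI cut → CE fragment analysis. Bidirectional fit, DMSO negative control.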

[2] = ATG_M_32_CIS: Attagene CIS-FACTORIAL HepG2 Assay for M32 Transcription Factor (Internal Marker) (AID 2282949); settings: HepG2 Attagene cis-factorial M32 reporter, mRNA; actives raise or lower the signal;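 note: background control marker of the multiplexed CIS panel rather than a real target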
Procedure, shortened: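 Fluorescent capillary electrophoresis peaks of HpaI-digested, FAM-labelled RT-PCR reporter products give the signal. Source: transiently transfected human liver HepG2 cells, 24 h after chemical dosing; bidirectional fitting against DMSO.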

[3] = ATG_M_06_CIS: Attagene CIS-FACTORIAL HepG2 Assay for M06 Transcription Factor (Internal Marker) (AID 2282950); settings: HepG2 Attagene CIS-FACTORIAL M06 internal marker reporter; actives raise or lower the signal
Procedure, shortened: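 HepG2 cells transiently transfected with cis-regulated multiple reporter transcription units were exposed to chemical for 24 h; reporter mRNA was quantified by RT-PCR, 6-FAM primer labelling, HpaI digestion and capillary electrophoresis, fitted bidirectionally against DMSO.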

[4] = molecular target: Hypoxia-inducible factor 1-alpha (Homo sapiens) (UniProt Q16665); test: ATG_HIF1a_CIS: Attagene CIS-FACTORIAL HepG2 Assay for human Hypoxia Inducible Factor 1 (HIF1A) (AID 2282951); settings: HepG2 Attagene cis-factorial HIF1a reporter transcription; actives raise or lower the signal
Procedure, shortened: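 Activity is fitted in both directions relative to DMSO. Reporter transcripts are read by RT-PCR, fluorescent primer extension and capillary electrophoresis after 24 h chemical treatment. The cells are HepG2 carrying transiently transfected cis-element-driven reporter units responding to endogenous factors.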

[5] = molecular target: Hepatocyte nuclear factor 6 (Homo sapiens) (UniProt Q9UBC0); test: ATG_HNF6_CIS: Attagene CIS-FACTORIAL HepG2 Assay for human Hepatocyte Nuclear Factor 6 (HNF6) (AID 2282952); settings: HepG2 Attagene cis-factorial HNF6 reporter transcription; actives raise or lower the signal
Procedure, shortened: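 HepG2 cells transiently transfected with cis-element-driven multiplexed reporter units measuring endogenous transcription factor activity. After 24 h exposure, reporter mRNA quantified by RT-PCR, FAM-labelled fragments and capillary electrophoresis; bidirectional fitting versus DMSO.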

[6] = molecular target: Heat shock factor protein 1 (Homo sapiens) (UniProt Q00613); test: ATG_HSE_CIS: Attagene CIS-FACTORIAL HepG2 Assay for human Heat Shock Transcription Factor 1 (HSE) (AID 2282953); settings: HepG2 HSE cis-reporter, Attagene RNA transcription; actives raise or lower the signal
Procedure, shortened: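 HepG2 cells transiently transfected with multiple reporter transcription units under cis-regulatory promoter control, measuring endogenous transcription factor activity. After 24 h chemical exposure, reporter mRNA quantified by RT-PCR, fluorescent labelling, HpaI digestion and capillary electrophoresis; bidirectional fit versus DMSO.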

[7] = ATG_MRE_CIS: Attagene CIS-FACTORIAL HepG2 Assay for human Metal Responsive Element (MRE) (AID 2282954); settings: HepG2 MRE cis-reporter transcription, Attagene multiplex; actives raise or lower the signal
Procedure, shortened: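 Transient MRTU transfection of HepG2 (FuGene 6); 24 h dosing; total RNA → oligo(dT) RT, PCR, 6-FAM primer extension, HpaI cut, CE. Bidirectional fit vs DMSO.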

[8] = ATG_PBREM_CIS: Attagene CIS-FACTORIAL HepG2 Assay for human Phenobarbital-responsive Enhancer Module (PBREM) (AID 2282955); settings: HepG2 PBREM cis-reporter, Attagene multiplexed transcription; actives raise or lower the signal
Procedure, shortened: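 Endogenous transcription factor activity was read from reporter transcripts in transiently transfected human HepG2 liver cells after 24 h dosing. RT-PCR products were fluorescently labelled, HpaI-cut and sized by capillary electrophoresis; activity fitted bidirectionally against DMSO baseline.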

[9] = ATG_ISRE_CIS: Attagene CIS-FACTORIAL HepG2 Assay for human Interferon Regulatory Factor 1 (IRF1) binding to an Interferon-Stimulated Response Element (ISRE) (AID 2282948); settings: HepG2 ISRE cis-reporter (Attagene), mRNA transcription readout; actives raise or lower the signal
Procedure, shortened: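 Quantitation relies on labelled RT-PCR fragments separated by capillary electrophoresis. Human HepG2 cells bearing cis-promoter reporter constructs were treated 24 h; DMSO served as baseline for bidirectional fitting.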

Measured: AC50

Chain of Hypoxia-inducible factor 1-alpha (Homo sapiens) (Q16665 whole entry, looked up): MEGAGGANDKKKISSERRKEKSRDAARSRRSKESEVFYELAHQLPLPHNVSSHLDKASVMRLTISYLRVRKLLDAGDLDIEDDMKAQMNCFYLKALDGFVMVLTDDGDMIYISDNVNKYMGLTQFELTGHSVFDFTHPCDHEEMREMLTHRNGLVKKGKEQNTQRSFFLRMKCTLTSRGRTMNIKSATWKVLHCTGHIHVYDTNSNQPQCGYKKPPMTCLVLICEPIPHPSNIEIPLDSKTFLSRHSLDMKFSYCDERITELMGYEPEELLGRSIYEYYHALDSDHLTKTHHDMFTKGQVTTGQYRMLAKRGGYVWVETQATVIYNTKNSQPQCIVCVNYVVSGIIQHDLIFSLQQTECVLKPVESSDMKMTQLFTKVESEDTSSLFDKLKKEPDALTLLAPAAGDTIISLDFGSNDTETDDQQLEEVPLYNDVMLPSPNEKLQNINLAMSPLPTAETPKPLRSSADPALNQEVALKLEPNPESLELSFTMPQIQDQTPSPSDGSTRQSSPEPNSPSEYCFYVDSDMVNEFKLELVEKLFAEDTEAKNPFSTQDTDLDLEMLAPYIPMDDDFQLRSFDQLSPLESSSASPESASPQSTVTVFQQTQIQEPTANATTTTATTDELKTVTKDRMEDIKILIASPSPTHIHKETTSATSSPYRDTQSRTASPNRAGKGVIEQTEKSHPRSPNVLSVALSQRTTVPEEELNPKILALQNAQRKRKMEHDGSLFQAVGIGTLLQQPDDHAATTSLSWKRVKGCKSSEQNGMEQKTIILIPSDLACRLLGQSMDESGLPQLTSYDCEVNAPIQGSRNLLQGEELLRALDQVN
Chain of Hepatocyte nuclear factor 6 (Homo sapiens) (Q9UBC0 whole entry, looked up, the tested form may be a part): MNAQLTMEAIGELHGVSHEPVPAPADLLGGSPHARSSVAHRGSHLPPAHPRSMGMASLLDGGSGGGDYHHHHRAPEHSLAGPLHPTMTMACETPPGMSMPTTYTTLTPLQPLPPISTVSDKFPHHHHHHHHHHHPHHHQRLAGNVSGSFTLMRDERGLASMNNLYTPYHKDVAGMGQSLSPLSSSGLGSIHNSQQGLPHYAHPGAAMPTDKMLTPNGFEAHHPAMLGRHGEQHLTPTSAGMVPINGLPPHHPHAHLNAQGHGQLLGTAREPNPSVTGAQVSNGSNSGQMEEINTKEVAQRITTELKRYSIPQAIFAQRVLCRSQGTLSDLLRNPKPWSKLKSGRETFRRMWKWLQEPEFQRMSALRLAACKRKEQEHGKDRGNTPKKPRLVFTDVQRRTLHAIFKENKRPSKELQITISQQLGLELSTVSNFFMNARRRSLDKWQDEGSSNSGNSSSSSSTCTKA
Chain of Heat shock factor protein 1 (Homo sapiens) (Q00613 whole entry, looked up): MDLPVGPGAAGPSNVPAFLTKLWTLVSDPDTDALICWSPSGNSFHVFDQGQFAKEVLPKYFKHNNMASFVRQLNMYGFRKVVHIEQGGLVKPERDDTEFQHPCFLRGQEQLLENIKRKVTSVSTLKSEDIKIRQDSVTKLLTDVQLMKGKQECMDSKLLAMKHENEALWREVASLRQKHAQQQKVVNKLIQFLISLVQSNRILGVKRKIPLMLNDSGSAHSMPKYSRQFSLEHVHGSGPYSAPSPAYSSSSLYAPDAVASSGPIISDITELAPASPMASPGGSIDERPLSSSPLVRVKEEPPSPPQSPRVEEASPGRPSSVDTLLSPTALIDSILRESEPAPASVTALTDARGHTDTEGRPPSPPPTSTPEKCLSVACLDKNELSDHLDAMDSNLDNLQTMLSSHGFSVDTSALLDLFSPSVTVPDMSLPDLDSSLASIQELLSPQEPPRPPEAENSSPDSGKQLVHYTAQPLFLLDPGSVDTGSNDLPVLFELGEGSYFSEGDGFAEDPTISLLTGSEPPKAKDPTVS

CC(O)C(C)O (stereo not given)
not listed: [9]
inactive: all other assays above

CC(C)[C@@H]1CC[C@@H](C)CC1=O
active: [4] 38.4 µM
not listed: [1] | [8]
inactive: all other assays above

CCn1c2ccccc2c2cc(N)ccc21
active: [8] 37 µM
not listed: [1]
inactive: all other assays above

CCOC(=O)c1ccccc1OC
not listed: [1]
inactive: all other assays above

CCCCCC(=O)OCCc1ccccc1
not listed: [4] | [9]
inactive: all other assays above

C=C(C)[C@@H]1CC[C@@H](C)C[C@@H]1O
not listed: [1] | [8]
inactive: all other assays above

CO[Si](CCCn1c(=O)n(CCC[Si](OC)(OC)OC)c(=O)n(CCC[Si](OC)(OC)OC)c1=O)(OC)OC
not listed: [1]
inactive: all other assays above

NC(=O)Nc1ccc(Cl)cc1
not listed: [4] | [9]
inactive: all other assays above

CC1(C)C(=O)N(Br)C(=O)N1Cl
not listed: [1]
inactive: all other assays above

CCCCCOC(=O)CCC
not listed: [1]
inactive: all other assays above

CC(=O)C(=O)O
active: [4] 33.9 µM
not listed: [1]
inactive: all other assays above

C=C(C)C(=O)Nc1ccc(Cl)c(Cl)c1
active: [7] 18.9 µM | [8] 27.8 µM
not listed: [1]
inactive: all other assays above

O=C1CCCCCCCCCCOCCCCO1
active: [7] 180 µM
inactive: [1] | [2] | [3] | [5] | [8]

CCCCCCCCCCCCN(CCCCCCCCCCCC)CCCCCCCCCCCC
not listed: [1]
inactive: all other assays above

CC(=O)c1c(C)cc(C(C)(C)C)cc1C
not listed: [1]
inactive: all other assays above

CC(C)=CCC/C(C)=C/COC=O
not listed: [1]
inactive: all other assays above

CCCCCCCCCCCCCCCCCC(=O)OCC(CC)CCCC (stereo not given)
not listed: [1]
inactive: all other assays above

C=CC(=O)OCC(O)COc1ccccc1 (stereo not given)
active: [1] 67.3 µM | [6] 134 µM
not listed: [4] | [9]
inactive: all other assays above

O=C(OCc1ccccc1)C(=O)OCc1ccccc1
not listed: [6] | [9]
inactive: all other assays above

CC(C)C(C)(C)C(C)(C)C(C)(C)S
not listed: [1] | [8]
inactive: all other assays above

Fc1c(F)c(F)c(Br)c(F)c1F
not listed: [1]
inactive: all other assays above

O=[N+]([O-])c1ccc(C=Cc2ccc([N+](=O)[O-])cc2S(=O)(=O)O)c(S(=O)(=O)O)c1
not listed: [9]
inactive: all other assays above

CC(C=O)Cc1ccc(C(C)C)cc1 (stereo not given)
not listed: [6] | [9]
inactive: all other assays above

CC(C)=CCO
not listed: [1] | [8]
inactive: all other assays above

OCCOCCOCCOCCO
active: [6] 57.2 µM
not listed: [8] | [9]
inactive: all other assays above

Clc1ccc2c(c1)C(N1CCNCC1)=Nc1ccccc1O2
inactive: [1] | [3] | [4] | [5]
active: [2] 52.4 µM | [6] 52.1 µM | [7] 34.2 µM

CN1[C@@H]2CC(OC(=O)[C@H](CO)c3ccccc3)C[C@H]1[C@@H]1O[C@@H]12 (stereo not given in full)
inactive: [9] | [2] | [3] | [7] | [8]

Cc1ccc(C=O)s1
not listed: [1] | [7]
inactive: all other assays above

Clc1sc(Cl)c(Cl)c1Cl
not listed: [1] | [6]
inactive: all other assays above

CCCC[n+]1ccccc1
inactive: [2] | [3] | [4] | [5] | [7]

CCCCCCCCCCCCCCCC(=O)OC[C@H](O)[C@H]1OC(=O)C(O)=C1O
inactive: [2] | [3] | [5] | [7]
active: [6] 24.1 µM | [8] 71.7 µM

From PubChem BioAssay (EPA / NIEHS)
